A selection: hits, their analogues and other compounds. The true share with any hit is near 14%.
HCMV inh: qHTS Assay for inhibitors of the human cytomegalovirus (HCMV) | HFF cells, HCMV-luciferase reporter, 72 h; active compounds read low | activity change, negative = inhibition, % at 57.5 µM | 410,000 compounds, 4.5% hits | AID 1259415, 2018; in the data active means activity change below about -60%; inconclusive means no clear call, values can overlap the other calls; inactive means above about -39%
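After 16 h attachment at 37C, HFF cells received test compound and HCMV-luciferase (1 PFU/cell); reporter luminescence read 72 h later, data normalized against buffer-only and known inhibitor Salinomycin.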
Pf growth 48h: Primary qHTS for delayed death inhibitors of the malarial parasite plastid, 48 hour incubation; P. falciparum luciferase growth in erythrocytes, 48 h; Potency, µM (doses to about 28.7 µM), for the others: at the highest dose activity change, negative = inhibition, actives largely listed as inhibitors; 310,000 compounds, 5.9% hits; further: potency means the concentration at half of the fitted maximal effect
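Erythrocytes infected with P. falciparum carrying an integrated firefly luciferase reporter (2% hematocrit, 0.1% parasitemia final) were exposed to compounds in RPMI 1640 with 0.5% Albumax at 37 C, 5% CO2. Growth inhibition was scored as reduced luminescence.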
Marburg entry inh: qHTS for inhibitors of binding or entry into cells for Marburg Virus. Potency, µM (titrated, usually from 37.8 µM), for inactives: at the highest dose activity change, negative = inhibition, most hits filed as inhibitors. 300,000 compounds, 1.8% hits. Marburg virus pseudotyped entry inhibition, cell reporter; calls by dose curve; tested in HEK293 cells; further: potency means the concentration at half of the fitted maximal effect
Pf growth 96h: Primary qHTS for delayed death inhibitors of the malarial parasite plastid, 96 hour incubation; P. falciparum luciferase reporter growth, 96 h; 320,000 compounds, 6.9% hits; Potency, µM (series often up to 28.7 µM), inactives show at the top dose activity change, negative = inhibition, actives largely listed as inhibitors; further: potency means the concentration at half of the fitted maximal effect
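Two-generation exposure (96 h) targets delayed-death phenotype. Reporter parasites carrying integrated firefly luciferase, in red cells at 2% hematocrit and 0.05% parasitemia final, kept at 37 C, 5% CO2; luminescence loss indicates inhibition.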
HCV inhibitor: qHTS Assay for Inhibitors of Hepatitis C Virus (HCV). Huh7.5.1 HCVcc-Cre infection, luciferase reporter, 44 h. Potency, µM (top dose mostly 41.8 µM), without a hit: at the top dose activity change, negative = inhibition, actives largely listed as inhibitors. 340,000 compounds, 3.4% hits; further: potency means the concentration at half of the fitted maximal effect
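1,000 cells/well; 4 h culture; + compound; + HCVcc-Cre (~0.5 moi); 44 h; luciferase substrate, RT 15 min; read 15 sec.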
Lassa entry inh: qHTS for Inhibitors of binding or entry into cells for Lassa Virus. Lassa virus pseudotype entry inhibition, cell reporter. Potency, µM (doses to about 37.9 µM), for the others: top-dose activity change, negative = inhibition, hits mostly inhibitors. 300,000 compounds, 1.2% hits. AID 540256, 2011; calls by dose curve; tested in HEK293 cells; further: potency means the concentration at half of the fitted maximal effect; nearly all actives have a fitted effect of over 50% in size
Starred values were filed as active, the others as inactive; ? = inconclusive; · = not tested or not shown; ! = not active in a repeat; [ ] = dose if it differs, or a comment. Unless noted, the call rests on the fitted dose curve; in most records, active means well fitted inhibition curve with a large enough effect; inconclusive means small, poorly fitted or top-dose-only effect, or another doubt; inactive means no such curve, though single readings can be large or run the other way. On the % scale 0 is the no-effect control and ±100 the full control effect.

SMILES	HCMV inh	Pf growth 48h	Marburg entry inh	Pf growth 96h	HCV inhibitor	Lassa entry inh
Nc1c(C(=O)NC2CC2)sc2nc3c(c(-c4ccco4)c12)CC/C3=C/c1ccco1	·	49.1%	4.47µM*	87.6%	?	6.8%
COc1cc(CNC(=O)c2cc(-c3ccc(F)cc3C)n[nH]2)cc(OC)c1	-5.4	·	·	·	·	·
CC1CCN(S(=O)(=O)c2c[nH]c(=O)[nH]c2=O)CC1	-21.7	-2.4%	-4.5%[46.1 µM]	1.3%	10µM*	8.7%
COc1ccc(NC(=O)CSc2nc3nc(C)c(Cc4ccccc4)c(C)n3n2)cc1OC	-66.3*	·	·	·	·	-4.6%[46.1 µM]
Cc1ccc(N(C(=O)c2snc(C(N)=O)c2N)C(C(=O)NC2CCCC2)c2ccc(C)o2)cc1 (centres undefined)	-18.5	10.4µM*	?	?	?	?
CC1SC(c2ccccc2Cl)NC1=O (centres undefined)	-16.6	·	5.2%	11.7µM*	-0.8%	6.5%
COc1ccc(-n2nc(C(=O)NCC(=O)N3CCN(C)CC3)c3ccccc3c2=O)cc1OC	61.6	-7.6%	-12.3%	129.9%	19.6%	0.2%
COc1cc(NC(=O)CSc2nc3nc(C)c(Cc4ccc(C)cc4)c(C)n3n2)cc(OC)c1	15.4	·	·	·	·	?
COc1ccc(NCc2cc3cc4c(cc3n(CC(=O)Nc3ccc(C)cc3)c2=O)OCO4)cc1	-1.7	·	·	·	·	-25.9%[46.1 µM]
O=C(CCC1CCCCC1)NNC(=O)c1cnccn1	6.5	13.1µM*	5.5%	?	34.8%	1.5%
O=S(=O)(c1cccc(C(F)(F)F)c1)N1CCC(Oc2ccc(-n3cnnn3)cc2)CC1	?	·	1.2%[46.1 µM]	·	·	27.0%[46.1 µM]
CCCCCCCCCCCCCCCC[N+](C)(C)CCl	?	·	14.8%	·	12.0%	6.5%
CCOc1ccccc1NC(=O)CSc1nc2cc(O)ccc2c(=O)n1-c1ccc(OC)c(OC)c1	-71.8*	?	·	?	11.2µM*	·
Cc1cc(N2CCN(C)CC2)nc2ccc(NC(=O)Nc3ccccc3)cc12	?	·	·	·	·	1.5%[46.1 µM]
O=C(O)CNc1nc(NCc2ccc(Cl)cc2)ccc1[N+](=O)[O-]	0.7	·	·	·	·	·
Cc1ccc(-c2cc(C(=O)N3CCOCC3)no2)cc1	-61.4*	27.0%	2µM*	26.6%	12.8%	·
Cc1ccc(NC(=O)C2CCN(S(=O)(=O)c3c(C)noc3C)CC2)c(C)c1	7.3	·	20.8%[46.1 µM]	·	·	-11.8%[46.1 µM]
COc1ccccc1-c1cc(C(F)(F)F)nc(S(=O)(=O)CCCC(=O)N2CCOCC2)n1	-104.4*	?	11.2µM*!	-2.0%[5.75 µM]	?	12.6µM*
O=C(Nc1ccccc1Cl)c1cc2c(-c3ccccc3)nn(-c3ccccc3)c2s1	-8.7	·	-3.5%[46.1 µM]	·	·	13.2%[46.1 µM]
CCc1ccc(NC(=O)CC2C(=O)N(c3ccccc3)C(=O)N2C(C)C)cc1 (centres undefined)	-4.2	·	·	·	·	-3.0%[46.1 µM]
Cc1ccc(C(C)C)c(OCC(=O)Nc2ccc3c(c2)nc(CN2CCCC2)n3C)c1	-21.9	·	?	13.1µM*	?	?
O=C(Nc1ccc(OC(F)(F)F)cc1)C1CCCN(S(=O)(=O)c2cccc3nonc23)C1 (centres undefined)	-8.4	·	3.8%[46.1 µM]	·	·	-14.9%[46.1 µM]
COc1ccc2c(c1)OC[C@H]1[C@H]2N2C(=O)CN(C)C(=O)[C@@]2(C)[C@H]1c1ccccc1	-35.3	25.0%	·	?	1.4%	·
